Legend:
Experiment in all cases: DAPPL (digital affinity profiling via proximity ligation, sequencing); 10 mM Tris-HCl pH 7.5, 50 mM NaCl, 1 mM DTT, 4% glycerol, room temperature, 30 min; GST-TFs on glutathione beads, 16-mer random dsDNA library, 0.1% formaldehyde crosslink after washing; high values mean tight binding
FLI1 = biological target: T1, FLI1 (Homo sapiens, UniProt Q01543 1-452); conditions: protein: recombinant; tags: N-terminal GST; dsDNA, one strand shown
T1 sequence: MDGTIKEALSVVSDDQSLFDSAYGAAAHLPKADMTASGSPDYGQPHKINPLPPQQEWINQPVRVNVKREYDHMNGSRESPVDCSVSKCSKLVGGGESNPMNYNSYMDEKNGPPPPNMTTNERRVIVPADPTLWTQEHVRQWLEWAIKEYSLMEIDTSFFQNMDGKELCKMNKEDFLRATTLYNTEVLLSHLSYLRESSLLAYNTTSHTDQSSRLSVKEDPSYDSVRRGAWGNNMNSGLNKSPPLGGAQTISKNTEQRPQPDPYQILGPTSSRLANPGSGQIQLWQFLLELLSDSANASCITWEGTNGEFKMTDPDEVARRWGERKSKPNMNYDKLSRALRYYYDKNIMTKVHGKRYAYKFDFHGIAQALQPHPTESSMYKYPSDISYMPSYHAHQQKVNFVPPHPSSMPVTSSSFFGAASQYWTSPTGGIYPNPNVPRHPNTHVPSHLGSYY
In short: (§1)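 After expression in yeast as GST fusions, human transcription factors were bound to glutathione beads, DNA-barcoded and mixed with a tag-only sample. The pools were incubated with 200 nmole of a 16-mer random double-stranded DNA library in Tris/NaCl/DTT/glycerol buffer (30 min, room temperature), washed and crosslinked with 0.1% formaldehyde. Proximity ligation with BsaI/T4 ligase ran for 1 h at 37 °C, before PCR amplification and sequencing on an Illumina NextSeq500. Binding signal is a hexamer's read frequency for a factor divided by its frequency for the tag-only sample.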

ELK1 = biological target: T2, ELK1 (Homo sapiens, UniProt P19419 1-428); conditions: protein: recombinant; tags: N-terminal GST; dsDNA, one strand shown
T2 sequence: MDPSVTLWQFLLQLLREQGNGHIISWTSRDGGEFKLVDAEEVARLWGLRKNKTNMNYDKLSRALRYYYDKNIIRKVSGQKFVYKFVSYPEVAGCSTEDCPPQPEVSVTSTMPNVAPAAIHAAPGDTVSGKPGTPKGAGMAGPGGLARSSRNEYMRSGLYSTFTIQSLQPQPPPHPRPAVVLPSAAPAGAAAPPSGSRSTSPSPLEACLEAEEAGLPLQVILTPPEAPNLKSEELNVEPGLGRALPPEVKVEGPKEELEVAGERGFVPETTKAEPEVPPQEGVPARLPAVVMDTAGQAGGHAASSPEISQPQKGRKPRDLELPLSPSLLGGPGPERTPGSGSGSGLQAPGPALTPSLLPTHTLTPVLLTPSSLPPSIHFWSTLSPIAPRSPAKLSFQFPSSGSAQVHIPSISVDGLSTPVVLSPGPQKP
In short: as §1

GABPA = biological target: T3, GABPA (Homo sapiens, UniProt Q06546 1-454); conditions: protein: recombinant; tags: N-terminal GST; dsDNA, one strand shown
T3 sequence: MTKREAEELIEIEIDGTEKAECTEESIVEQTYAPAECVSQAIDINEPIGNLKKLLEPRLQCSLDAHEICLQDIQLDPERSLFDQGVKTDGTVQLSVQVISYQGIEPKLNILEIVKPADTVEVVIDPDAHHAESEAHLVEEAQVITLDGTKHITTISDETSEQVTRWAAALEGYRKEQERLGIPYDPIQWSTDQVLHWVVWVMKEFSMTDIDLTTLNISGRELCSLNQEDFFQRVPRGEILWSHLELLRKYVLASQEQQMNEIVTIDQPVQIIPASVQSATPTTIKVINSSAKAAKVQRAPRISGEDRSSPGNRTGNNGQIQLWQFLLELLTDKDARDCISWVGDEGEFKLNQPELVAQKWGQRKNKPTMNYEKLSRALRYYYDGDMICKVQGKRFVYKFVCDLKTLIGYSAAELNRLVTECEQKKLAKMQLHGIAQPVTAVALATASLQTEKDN
In short: as §1

ERG = biological target: T4, ERG (Homo sapiens, UniProt P11308 1-479); conditions: protein: recombinant; tags: N-terminal GST; dsDNA, one strand shown
T4 sequence: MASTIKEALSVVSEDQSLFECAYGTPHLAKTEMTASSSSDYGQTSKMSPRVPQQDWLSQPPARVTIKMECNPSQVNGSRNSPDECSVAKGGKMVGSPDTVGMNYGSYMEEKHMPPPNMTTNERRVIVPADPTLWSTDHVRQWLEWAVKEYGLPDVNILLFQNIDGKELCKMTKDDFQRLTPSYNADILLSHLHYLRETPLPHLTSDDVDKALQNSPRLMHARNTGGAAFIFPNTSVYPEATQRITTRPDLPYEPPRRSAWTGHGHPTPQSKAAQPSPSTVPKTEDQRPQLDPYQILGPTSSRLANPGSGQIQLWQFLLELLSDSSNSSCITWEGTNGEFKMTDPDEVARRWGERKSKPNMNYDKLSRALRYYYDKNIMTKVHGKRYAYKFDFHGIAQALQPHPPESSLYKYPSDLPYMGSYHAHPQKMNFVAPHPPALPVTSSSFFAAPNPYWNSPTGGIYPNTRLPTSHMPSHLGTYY
In short: as §1

ELF1 = ELF1 (Homo sapiens, UniProt P32519 1-619); conditions: protein: recombinant; tags: N-terminal GST; dsDNA, one strand shown
Chain of ELF1 (P32519 whole entry): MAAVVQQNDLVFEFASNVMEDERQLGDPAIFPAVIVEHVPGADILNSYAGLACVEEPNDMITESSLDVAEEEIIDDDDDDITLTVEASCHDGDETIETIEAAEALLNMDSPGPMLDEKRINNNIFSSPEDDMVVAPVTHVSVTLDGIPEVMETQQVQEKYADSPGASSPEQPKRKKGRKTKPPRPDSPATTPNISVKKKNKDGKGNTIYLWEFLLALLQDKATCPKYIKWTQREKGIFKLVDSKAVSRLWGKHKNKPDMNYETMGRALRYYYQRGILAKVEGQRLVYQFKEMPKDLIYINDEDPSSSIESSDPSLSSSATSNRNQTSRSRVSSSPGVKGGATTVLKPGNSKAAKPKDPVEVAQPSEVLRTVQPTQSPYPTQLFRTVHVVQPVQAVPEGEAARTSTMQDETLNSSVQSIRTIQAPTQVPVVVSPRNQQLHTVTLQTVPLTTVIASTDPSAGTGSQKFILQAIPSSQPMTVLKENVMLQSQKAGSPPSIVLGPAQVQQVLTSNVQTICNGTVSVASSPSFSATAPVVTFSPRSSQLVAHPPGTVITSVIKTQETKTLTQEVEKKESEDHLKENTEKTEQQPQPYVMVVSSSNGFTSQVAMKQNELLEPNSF
In short: as §1

EHF = biological target: T5, EHF (Homo sapiens, UniProt Q9NZC4 1-300); conditions: protein: recombinant; tags: N-terminal GST; dsDNA, one strand shown
T5 sequence: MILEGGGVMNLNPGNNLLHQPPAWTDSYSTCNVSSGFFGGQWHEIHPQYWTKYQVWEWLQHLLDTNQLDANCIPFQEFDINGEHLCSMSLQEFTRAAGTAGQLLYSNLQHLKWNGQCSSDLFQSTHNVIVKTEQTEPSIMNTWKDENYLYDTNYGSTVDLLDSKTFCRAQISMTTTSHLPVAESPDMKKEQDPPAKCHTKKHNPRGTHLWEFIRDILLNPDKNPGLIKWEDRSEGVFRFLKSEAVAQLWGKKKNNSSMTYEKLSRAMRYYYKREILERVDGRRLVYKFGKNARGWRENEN
In short: as §1

SPI1 = SPI1 (Homo sapiens, UniProt P17947 1-270); conditions: protein: recombinant; tags: N-terminal GST; dsDNA, one strand shown
In short: as §1

SPIB = SPIB (Homo sapiens, UniProt Q01892 1-262); conditions: protein: recombinant; tags: N-terminal GST; dsDNA, one strand shown
Chain of SPIB (Q01892 whole entry): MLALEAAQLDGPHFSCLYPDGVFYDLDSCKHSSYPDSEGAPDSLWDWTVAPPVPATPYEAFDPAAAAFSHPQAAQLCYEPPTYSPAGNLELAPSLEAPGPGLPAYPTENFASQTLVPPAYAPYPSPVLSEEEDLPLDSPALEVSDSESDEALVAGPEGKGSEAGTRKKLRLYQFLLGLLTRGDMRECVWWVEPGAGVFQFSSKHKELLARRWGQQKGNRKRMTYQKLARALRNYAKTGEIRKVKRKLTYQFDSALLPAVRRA
In short: as §1

ELK3 = biological target: T6, ELK3 (Homo sapiens, UniProt P41970 1-407); conditions: protein: recombinant; tags: N-terminal GST; dsDNA, one strand shown
T6 sequence: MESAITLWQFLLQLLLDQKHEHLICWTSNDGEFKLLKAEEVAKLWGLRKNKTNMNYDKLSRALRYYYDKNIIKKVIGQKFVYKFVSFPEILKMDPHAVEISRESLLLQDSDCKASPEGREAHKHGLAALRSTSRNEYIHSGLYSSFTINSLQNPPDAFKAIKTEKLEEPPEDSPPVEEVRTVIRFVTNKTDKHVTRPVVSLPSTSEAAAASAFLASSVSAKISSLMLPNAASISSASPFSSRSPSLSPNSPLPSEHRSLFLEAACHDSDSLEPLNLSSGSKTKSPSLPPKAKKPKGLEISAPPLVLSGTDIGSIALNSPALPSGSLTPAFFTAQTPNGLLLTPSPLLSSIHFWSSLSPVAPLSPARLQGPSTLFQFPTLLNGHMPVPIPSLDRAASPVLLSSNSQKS
In short: as §1

FEV = biological target: T7, FEV (Homo sapiens, UniProt Q99581 1-238); conditions: protein: recombinant; tags: N-terminal GST; dsDNA, one strand shown
T7 sequence: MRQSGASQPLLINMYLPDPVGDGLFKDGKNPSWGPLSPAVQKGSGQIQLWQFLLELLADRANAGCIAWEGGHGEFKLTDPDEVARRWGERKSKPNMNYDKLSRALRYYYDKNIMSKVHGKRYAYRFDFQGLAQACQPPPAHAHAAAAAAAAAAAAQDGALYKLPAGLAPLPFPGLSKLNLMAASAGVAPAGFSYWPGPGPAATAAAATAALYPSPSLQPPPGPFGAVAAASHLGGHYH
In short: as §1

ETV5 = ETV5 (Homo sapiens, UniProt P41161 1-510); conditions: protein: recombinant; tags: N-terminal GST; dsDNA, one strand shown
Chain of ETV5 (P41161 whole entry): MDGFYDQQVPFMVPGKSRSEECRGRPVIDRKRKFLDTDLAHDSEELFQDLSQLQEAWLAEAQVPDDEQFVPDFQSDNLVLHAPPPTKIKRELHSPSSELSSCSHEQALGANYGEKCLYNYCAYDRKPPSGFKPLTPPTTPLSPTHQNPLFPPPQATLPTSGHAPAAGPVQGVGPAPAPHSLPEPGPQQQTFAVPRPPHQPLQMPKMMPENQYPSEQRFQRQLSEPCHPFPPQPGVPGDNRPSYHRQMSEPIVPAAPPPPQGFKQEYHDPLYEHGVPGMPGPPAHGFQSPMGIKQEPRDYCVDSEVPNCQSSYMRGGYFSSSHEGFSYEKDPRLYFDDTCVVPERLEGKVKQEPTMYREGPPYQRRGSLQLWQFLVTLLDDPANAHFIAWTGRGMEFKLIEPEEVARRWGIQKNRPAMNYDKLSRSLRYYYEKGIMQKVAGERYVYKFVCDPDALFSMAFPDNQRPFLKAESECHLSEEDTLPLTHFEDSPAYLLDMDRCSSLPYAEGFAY
In short: as §1

HSF1 = HSF1 (Homo sapiens, UniProt Q00613 1-529); conditions: protein: recombinant; tags: N-terminal GST; chain copies: 3; dsDNA, one strand shown
Chain of HSF1 (Q00613 whole entry): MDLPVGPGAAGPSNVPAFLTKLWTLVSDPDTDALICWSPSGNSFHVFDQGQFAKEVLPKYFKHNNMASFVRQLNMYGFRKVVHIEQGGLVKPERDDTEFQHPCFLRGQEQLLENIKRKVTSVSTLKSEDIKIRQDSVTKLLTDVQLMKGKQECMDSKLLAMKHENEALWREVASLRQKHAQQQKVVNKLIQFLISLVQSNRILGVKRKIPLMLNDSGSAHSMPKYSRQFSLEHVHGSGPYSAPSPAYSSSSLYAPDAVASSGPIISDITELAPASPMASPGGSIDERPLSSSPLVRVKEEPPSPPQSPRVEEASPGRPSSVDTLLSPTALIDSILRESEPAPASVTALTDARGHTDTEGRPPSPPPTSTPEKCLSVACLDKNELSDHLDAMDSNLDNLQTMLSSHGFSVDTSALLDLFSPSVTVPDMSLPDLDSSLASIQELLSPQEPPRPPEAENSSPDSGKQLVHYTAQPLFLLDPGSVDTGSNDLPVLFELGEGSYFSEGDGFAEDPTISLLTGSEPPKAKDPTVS
In short: as §1

SPIC = biological target: T8, SPIC (Homo sapiens, UniProt Q8N5J4 1-248); conditions: protein: recombinant; tags: N-terminal GST; dsDNA, one strand shown
T8 sequence: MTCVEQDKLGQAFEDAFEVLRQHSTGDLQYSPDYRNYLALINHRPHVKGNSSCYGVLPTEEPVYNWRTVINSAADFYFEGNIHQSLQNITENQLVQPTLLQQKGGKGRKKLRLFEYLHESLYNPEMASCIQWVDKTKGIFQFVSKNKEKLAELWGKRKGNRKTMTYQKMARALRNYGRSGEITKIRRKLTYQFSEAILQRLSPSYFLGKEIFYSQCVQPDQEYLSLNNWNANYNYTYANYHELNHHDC
In short: as §1

ELF4 = ELF4 (Homo sapiens, UniProt Q99607 1-663); conditions: protein: recombinant; tags: N-terminal GST; dsDNA, one strand shown
Chain of ELF4 (Q99607 whole entry): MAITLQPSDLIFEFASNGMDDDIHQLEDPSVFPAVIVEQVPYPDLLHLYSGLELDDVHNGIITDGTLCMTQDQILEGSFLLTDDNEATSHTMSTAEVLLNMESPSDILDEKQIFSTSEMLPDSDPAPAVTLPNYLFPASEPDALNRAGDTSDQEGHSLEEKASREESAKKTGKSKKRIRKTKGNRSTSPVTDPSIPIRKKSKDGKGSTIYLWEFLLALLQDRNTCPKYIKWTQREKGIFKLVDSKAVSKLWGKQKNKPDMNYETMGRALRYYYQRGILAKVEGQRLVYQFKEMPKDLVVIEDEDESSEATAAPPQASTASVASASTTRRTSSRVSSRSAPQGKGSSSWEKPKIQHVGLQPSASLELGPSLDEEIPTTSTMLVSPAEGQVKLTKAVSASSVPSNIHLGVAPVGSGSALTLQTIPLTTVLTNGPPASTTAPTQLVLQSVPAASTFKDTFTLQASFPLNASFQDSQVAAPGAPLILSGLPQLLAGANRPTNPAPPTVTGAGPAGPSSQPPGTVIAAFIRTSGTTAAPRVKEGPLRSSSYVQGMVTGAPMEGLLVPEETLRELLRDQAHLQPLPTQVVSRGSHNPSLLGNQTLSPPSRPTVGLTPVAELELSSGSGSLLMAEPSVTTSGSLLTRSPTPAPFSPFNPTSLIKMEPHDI
In short: as §1

ELK4 = biological target: T9, ELK4 (Homo sapiens, UniProt P28324-2 1-405); conditions: protein: recombinant; tags: N-terminal GST; dsDNA, one strand shown
T9 sequence: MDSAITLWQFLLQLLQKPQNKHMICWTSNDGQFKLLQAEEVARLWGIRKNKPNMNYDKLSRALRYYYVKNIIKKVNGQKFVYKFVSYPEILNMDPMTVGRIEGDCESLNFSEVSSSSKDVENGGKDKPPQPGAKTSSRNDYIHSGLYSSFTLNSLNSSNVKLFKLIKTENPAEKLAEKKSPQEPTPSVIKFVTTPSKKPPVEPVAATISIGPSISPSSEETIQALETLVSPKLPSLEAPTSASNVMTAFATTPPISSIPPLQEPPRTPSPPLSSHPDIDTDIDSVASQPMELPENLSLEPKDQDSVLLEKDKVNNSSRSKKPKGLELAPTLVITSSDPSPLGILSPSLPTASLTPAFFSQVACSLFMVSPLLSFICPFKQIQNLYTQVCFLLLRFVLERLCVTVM
In short: as §1

ETV2 = biological target: T10, ETV2 (Homo sapiens, UniProt O00321 1-342); conditions: protein: recombinant; tags: N-terminal GST; dsDNA, one strand shown
T10 sequence: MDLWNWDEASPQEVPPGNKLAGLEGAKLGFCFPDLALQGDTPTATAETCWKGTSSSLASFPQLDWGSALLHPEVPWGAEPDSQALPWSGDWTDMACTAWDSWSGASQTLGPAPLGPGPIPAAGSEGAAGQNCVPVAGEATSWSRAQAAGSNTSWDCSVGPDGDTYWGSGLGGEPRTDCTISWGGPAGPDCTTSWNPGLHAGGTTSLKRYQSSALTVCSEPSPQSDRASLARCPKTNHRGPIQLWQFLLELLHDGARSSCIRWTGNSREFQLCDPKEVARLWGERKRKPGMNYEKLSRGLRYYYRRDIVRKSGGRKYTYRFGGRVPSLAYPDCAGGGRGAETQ
In short: as §1

ELF3 = biological target: T11, ELF3 (Homo sapiens, UniProt P78545 1-371); conditions: protein: recombinant; tags: N-terminal GST; dsDNA, one strand shown
T11 sequence: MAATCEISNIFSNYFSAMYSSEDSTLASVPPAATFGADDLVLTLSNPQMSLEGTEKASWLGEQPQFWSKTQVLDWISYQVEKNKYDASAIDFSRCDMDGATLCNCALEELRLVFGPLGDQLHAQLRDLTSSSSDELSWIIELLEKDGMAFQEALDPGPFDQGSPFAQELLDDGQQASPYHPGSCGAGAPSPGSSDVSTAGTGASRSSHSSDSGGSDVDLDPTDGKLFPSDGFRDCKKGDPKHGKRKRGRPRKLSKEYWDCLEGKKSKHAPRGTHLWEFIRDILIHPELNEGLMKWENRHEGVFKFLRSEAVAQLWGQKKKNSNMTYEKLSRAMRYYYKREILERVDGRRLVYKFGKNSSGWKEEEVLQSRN
In short: as §1

CRX = CRX (Homo sapiens, UniProt O43186 1-299); conditions: protein: recombinant; tags: N-terminal GST; dsDNA, one strand shown
Chain of CRX (O43186 whole entry): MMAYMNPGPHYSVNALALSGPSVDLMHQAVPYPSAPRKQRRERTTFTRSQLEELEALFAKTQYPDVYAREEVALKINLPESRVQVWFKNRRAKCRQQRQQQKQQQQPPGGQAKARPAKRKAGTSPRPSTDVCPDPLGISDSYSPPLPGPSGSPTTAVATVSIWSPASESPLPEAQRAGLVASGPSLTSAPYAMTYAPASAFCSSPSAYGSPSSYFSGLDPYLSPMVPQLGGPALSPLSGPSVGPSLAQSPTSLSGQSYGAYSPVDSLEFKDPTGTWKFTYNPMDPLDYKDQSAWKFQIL
In short: as §1

ETV1 = ETV1 (Homo sapiens, UniProt P50549 1-477); conditions: protein: recombinant; tags: N-terminal GST; dsDNA, one strand shown
Chain of ETV1 (P50549 whole entry): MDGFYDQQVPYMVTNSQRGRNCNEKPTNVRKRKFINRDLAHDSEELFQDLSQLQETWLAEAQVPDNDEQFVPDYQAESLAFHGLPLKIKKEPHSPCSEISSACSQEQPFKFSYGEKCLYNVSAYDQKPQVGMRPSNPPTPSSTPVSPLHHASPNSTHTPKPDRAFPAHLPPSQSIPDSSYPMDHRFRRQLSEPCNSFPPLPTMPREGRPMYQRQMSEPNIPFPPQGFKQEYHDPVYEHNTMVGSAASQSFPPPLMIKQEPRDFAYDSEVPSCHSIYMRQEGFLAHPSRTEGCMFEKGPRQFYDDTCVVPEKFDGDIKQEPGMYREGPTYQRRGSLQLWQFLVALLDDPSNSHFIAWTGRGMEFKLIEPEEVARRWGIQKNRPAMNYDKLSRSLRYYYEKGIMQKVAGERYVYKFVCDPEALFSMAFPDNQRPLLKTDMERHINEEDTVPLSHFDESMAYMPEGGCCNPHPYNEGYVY
In short: as §1

ATTTTC
binding signal (FLI1): 1.47 fold enrichment (6-mer frequency, TF over GST control) | binding signal (ELK1): 1.35 fold enrichment (6-mer frequency, TF over GST control) | binding signal (GABPA): 1.46 fold enrichment (6-mer frequency, TF over GST control) | binding signal (ERG): 1.46 fold enrichment (6-mer frequency, TF over GST control) | binding signal (ELF1): 1.31 fold enrichment (6-mer frequency, TF over GST control) | binding signal (EHF): 1.49 fold enrichment (6-mer frequency, TF over GST control) | binding signal (SPI1): 1.56 fold enrichment (6-mer frequency, TF over GST control) | binding signal (SPIB): 1.41 fold enrichment (6-mer frequency, TF over GST control) | binding signal (ELK3): 1.31 fold enrichment (6-mer frequency, TF over GST control) | binding signal (FEV): 1.35 fold enrichment (6-mer frequency, TF over GST control) | binding signal (ETV5): 1.44 fold enrichment (6-mer frequency, TF over GST control) | binding signal (HSF1): 2.04 fold enrichment (6-mer frequency, TF over GST control) | binding signal (SPIC): 1.44 fold enrichment (6-mer frequency, TF over GST control) | binding signal (ELF4): 1.64 fold enrichment (6-mer frequency, TF over GST control) | binding signal (ELK4): 1.5 fold enrichment (6-mer frequency, TF over GST control) | binding signal (ETV2): 1.63 fold enrichment (6-mer frequency, TF over GST control) | binding signal (ELF3): 1.48 fold enrichment (6-mer frequency, TF over GST control) | binding signal (CRX): 1.67 fold enrichment (6-mer frequency, TF over GST control) | binding signal (ETV1): 1.4 fold enrichment (6-mer frequency, TF over GST control)

Reference: paper PMC7862700, “An all-to-all approach to the identification of sequence-specific readers for epigenetic DNA modifications on cytosine”
